An excerpt weighted towards active compounds, which were near 3.1% of everything screened.
BoNT F protease: BoNT F light chain protease inhibition; Multiplex microsphere protease cleavage assay, flow cytometry; inhibition, % at 10 µM; hit rate 0.22% among 360,000; in the data active means inhibition above about 35%, passing the limit was not always enough; inconclusive means no clear call, values can overlap the other calls; further: plate controls were buffer without enzyme for full effect and enzyme alone for no effect
SSB-PriA inh: K. pneumoniae PriA-SSBct interaction inhibition | AlphaScreen SSBct-PriA binding, biotinylated peptide | inhibition, % at 33 µM | hit rate 0.6% among 430,000 | AID 1272365; in the data active means inhibition mostly above about 37%, no sharp cut-off; inactive means mostly below about 20%;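 further: plate controls were negative control peptide for no effect and reference peptide for full effect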
BoNT A protease: BoNT A light chain protease inhibition. AID 588499. multiplex microsphere protease substrate cleavage, flow cytometry. hit rate 0.17% among 360,000. inhibition, % at 10 µM; further: plate controls were buffer without enzyme for full effect and enzyme alone for no effect
Anthrax LF prot: anthrax lethal factor protease inhibition. P15917. multiplex microsphere protease cleavage assay, LF. inhibition, % at 10 µM. hit rate 0.12% among 360,000. AID 588501; further: plate controls were buffer without enzyme for full effect and enzyme alone for no effect
Bead autofluor: compound fluorescence in toxin protease inhibitor counterscreen. compound autofluorescence counterscreen, microsphere flow cytometry; active compounds read high. hit rate 3.1% among 360,000. fluorescence intensity (no concentration beside the values); in the data active means fluorescence intensity above about 16000; inconclusive means no clear call, values can overlap the other calls
* marks the source's active call; other numbers are inactive results; u = inconclusive; x = no result given; ! = a repeat was not active. Unless noted, no stated cut-off is given here; in the data, active means inhibition above about 30%; inconclusive means no clear call, values can overlap the other calls; inactive means below that.

SMILES	BoNT F protease	SSB-PriA inh	BoNT A protease	Anthrax LF prot	Bead autofluor
CCn1c(COc2ccc(C)cc2)nnc1SCc1nc2ccccc2[nH]1	-1	2	-1	-6	19776*
c1ccc(-c2nnc(CSc3nnc(-c4cccs4)o3)o2)cc1	4	-15	1	-3	22467*
Cc1ccc2sc(N(CCCN(C)C)C(=O)c3ccc(S(=O)(=O)N(C)C4CCCCC4)cc3)nc2c1C	4	40*!	-1	-4	u
Cc1cc(NS(=O)(=O)c2ccc(NC(=O)NC3CCCCC3)cc2)no1	-5	-10	-4	-7	17035*
CC(=NNC(=O)Cc1csc(N2CCOCC2)n1)c1ccc(Cl)c(Cl)c1	x	-1	x	x	x
O=C(CSc1nnc(-c2cccs2)o1)NCC1CN(Cc2ccccc2)CCO1 (stereo unspecified)	3	-7	1	2	20699*
CC(NC(=O)c1cccs1)C1CCCO1 (stereo unspecified)	-15	2	-3	-2	4271
CN(N=Cc1cccnc1)c1cnc2ccccc2n1	x	-13	x	x	x
CCSc1nnc(NC(=O)CSc2nc(N)c(NC(=O)c3ccc(F)cc3)c(=O)[nH]2)s1	x	-16	x	x	x
CCn1nccc1C(=O)NCc1ccccc1	x	-12	x	x	x
CCC(/C=C1\Sc2ccc(OC)cc2N1CC)=C\c1sc2ccc(OC)cc2[n+]1CCCS(=O)(=O)[O-]	16	x	100*	48*	1738
CCSc1nnc([C@@H](NC(=O)OC(C)(C)C)C(C)C)o1	u	-8	0	7	3526
COc1cccc(-c2nn3c(-c4ccccn4)nnc3s2)c1	3	8	u	-7	19346*
O=C(O)CCc1ccc(O)c2ncccc12	x	114*	x	x	x
C(=Nc1nc2ccccc2n1CCN1CCOCC1)c1cccs1	x	-14	x	x	x
COc1cc(NS(C)(=O)=O)c2ncccc2c1	x	21	x	x	x
Cc1cc(OCC(=O)Nc2ccc(Cl)cc2C(=O)c2ccccc2)ccc1Cl	x	-6	x	x	x
CCn1nccc1C(=O)Nc1ccc(N=Nc2ccccc2)cc1	x	46*	x	x	x
O=C(CN1CCCCCC1)N/N=C/c1cccc(Cl)c1Cl	5	x	0	2	2371
COc1ccc2c(c1)CCc1c(C(=O)NCc3ccco3)noc1-2	-3	-5	u	-4	24173*
N#CC(=Cc1ccccn1)c1nc(-c2ccc(Cl)cc2)cs1	1	x	1	-3	4039
Cc1nn(CC(=O)NNC(=S)Nc2ccccc2)c(C)c1[N+](=O)[O-]	1	-12	-1	1	21125*
COc1cccc(C(=O)N(CN2CCCC2=O)c2cccc(Cl)c2)c1OC	-4	-7	-1	-3	16669*
COC(=O)c1ccc(S(=O)(=O)NCCSc2nnc3c4ccccc4n(C)c3n2)cc1	-2	-9	u	0	23909*
COc1cccc(C(=O)NN=c2oc3c(OC)cccc3cc2C(=O)NCc2ccccc2)c1	x	-6	x	x	x
SMILES	BoNT F protease	SSB-PriA inh	BoNT A protease	Anthrax LF prot	Bead autofluor
Cc1ccc2c(CC(=O)NCc3ccco3)cc(=O)oc2c1	x	-5	x	x	x
CCOC(=O)c1ccc2nc(-c3ccccc3)cc(OCC(=O)Nc3ccc(F)c(Cl)c3)c2c1	x	6	x	x	x
Cn1nc(C(=O)NC2CCCCCC2)ccc1=O	-4	-13	u	-2	22596*
CC1=CC(=O)C=C/C1=C(\c1ccc(O)cc1C)c1ccccc1S(=O)(=O)O	x	-14	x	x	x
O=S(=O)(Cc1ccccc1)N1CCCC(c2nc(-c3ccc(F)cc3)no2)C1 (stereo unspecified)	3	-21	1	-4	21682*
COc1ccc(S(=O)(=O)c2ccc(=O)n(CC(=O)Nc3ccccc3F)n2)cc1	x	-2	x	x	x
O=C(NCCCO)NC12CC3CC(CC(C3)C1)C2	5	4	3	-1	19797*
CCOc1ccc2nc(NC(N)=NC(=S)Nc3cccc(OC)c3)nc(C)c2c1	x	1	x	x	x
Cc1ccnc(N/C=C(\C#N)c2nc(-c3cccc(Br)c3)cs2)c1	39*	-4	56*	39*	8599
O=C(c1cn(-c2ccccc2)nc1-c1cccc(Br)c1)N1CCOCC1	-2	-9	0	0	2637
CC(C)C(=O)Nc1ccc(C(=O)NNC(=O)NC2CCCCC2)cc1	11	12	u	-10	17675*
Cc1ccc(S(=O)(=O)Cn2cncn2)cc1	x	-24	x	x	x
COc1cc(C=O)ccc1OCc1c(C)noc1C	-4	-8	-3	-4	21666*
